In ChEMBL document CHEMBL1961873, “Compounds: GSK PKIS; Assays: Nanosyn kinase panel” (2012):

Key:
[1] = target: Tyrosine-protein kinase Fyn (Homo sapiens) (UniProt P06241); details: at 1 µM
[2] = target: Tyrosine-protein kinase HCK (Homo sapiens) (UniProt P08631); details: at 0.1 µM
[3] = target: Tyrosine-protein kinase HCK (Homo sapiens) (UniProt P08631); details: at 1 µM
[4] = target: Insulin-like growth factor 1 receptor (Homo sapiens) (UniProt P08069); details: at 0.1 µM
[5] = target: Insulin-like growth factor 1 receptor (Homo sapiens) (UniProt P08069); details: at 1 µM
[6] = target: Insulin receptor (Homo sapiens) (UniProt P06213); details: at 0.1 µM
[7] = target: Insulin receptor (Homo sapiens) (UniProt P06213); details: at 1 µM
[8] = target: Insulin receptor-related protein (Homo sapiens) (UniProt P14616); details: at 0.1 µM
[9] = target: Insulin receptor-related protein (Homo sapiens) (UniProt P14616); details: at 1 µM
[10] = target: T1, Tyrosine-protein kinase ITK/TSK (Homo sapiens) (UniProt Q08881); details: at 0.1 µM;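 note: mean percent inhibition of ITK from the GSK PKIS screen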
T1 sequence (whole entry): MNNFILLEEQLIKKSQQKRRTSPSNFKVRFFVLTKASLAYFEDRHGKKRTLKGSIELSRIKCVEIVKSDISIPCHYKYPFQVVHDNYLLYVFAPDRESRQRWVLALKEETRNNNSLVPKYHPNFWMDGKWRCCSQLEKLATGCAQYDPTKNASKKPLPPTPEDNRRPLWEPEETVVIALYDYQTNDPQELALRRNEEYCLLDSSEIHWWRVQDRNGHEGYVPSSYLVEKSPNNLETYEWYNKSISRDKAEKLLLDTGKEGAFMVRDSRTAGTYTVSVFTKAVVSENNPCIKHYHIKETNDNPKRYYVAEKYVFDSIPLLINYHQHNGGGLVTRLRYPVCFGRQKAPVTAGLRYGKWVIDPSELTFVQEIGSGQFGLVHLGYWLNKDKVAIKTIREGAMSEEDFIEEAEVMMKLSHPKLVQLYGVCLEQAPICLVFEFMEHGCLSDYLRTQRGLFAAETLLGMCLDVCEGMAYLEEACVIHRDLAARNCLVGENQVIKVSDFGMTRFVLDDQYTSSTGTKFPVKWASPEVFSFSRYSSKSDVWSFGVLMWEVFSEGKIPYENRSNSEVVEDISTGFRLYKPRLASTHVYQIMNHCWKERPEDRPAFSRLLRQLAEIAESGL

Insulin receptor (Homo sapiens), sequence (P06213 28-758 limits assumed): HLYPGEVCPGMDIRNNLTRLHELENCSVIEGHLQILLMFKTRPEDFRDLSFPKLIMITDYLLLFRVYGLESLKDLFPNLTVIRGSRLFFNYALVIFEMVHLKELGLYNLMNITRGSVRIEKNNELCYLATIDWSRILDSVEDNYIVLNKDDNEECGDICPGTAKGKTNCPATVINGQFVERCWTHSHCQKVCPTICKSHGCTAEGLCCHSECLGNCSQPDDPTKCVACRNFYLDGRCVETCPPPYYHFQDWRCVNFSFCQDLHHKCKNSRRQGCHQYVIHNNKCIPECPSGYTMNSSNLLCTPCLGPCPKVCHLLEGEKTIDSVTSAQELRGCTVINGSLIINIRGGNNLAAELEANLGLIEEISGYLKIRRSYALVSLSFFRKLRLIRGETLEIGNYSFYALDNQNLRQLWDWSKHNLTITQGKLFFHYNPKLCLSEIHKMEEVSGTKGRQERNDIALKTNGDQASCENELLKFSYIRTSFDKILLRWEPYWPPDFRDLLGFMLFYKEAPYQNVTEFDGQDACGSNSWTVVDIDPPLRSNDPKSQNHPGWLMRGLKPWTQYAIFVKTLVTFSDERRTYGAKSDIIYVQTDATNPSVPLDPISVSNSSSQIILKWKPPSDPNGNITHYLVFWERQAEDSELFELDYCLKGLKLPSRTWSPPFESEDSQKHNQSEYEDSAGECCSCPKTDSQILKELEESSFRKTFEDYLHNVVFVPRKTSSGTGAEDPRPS
Insulin receptor (Homo sapiens), sequence (P06213 763-1382 limits assumed): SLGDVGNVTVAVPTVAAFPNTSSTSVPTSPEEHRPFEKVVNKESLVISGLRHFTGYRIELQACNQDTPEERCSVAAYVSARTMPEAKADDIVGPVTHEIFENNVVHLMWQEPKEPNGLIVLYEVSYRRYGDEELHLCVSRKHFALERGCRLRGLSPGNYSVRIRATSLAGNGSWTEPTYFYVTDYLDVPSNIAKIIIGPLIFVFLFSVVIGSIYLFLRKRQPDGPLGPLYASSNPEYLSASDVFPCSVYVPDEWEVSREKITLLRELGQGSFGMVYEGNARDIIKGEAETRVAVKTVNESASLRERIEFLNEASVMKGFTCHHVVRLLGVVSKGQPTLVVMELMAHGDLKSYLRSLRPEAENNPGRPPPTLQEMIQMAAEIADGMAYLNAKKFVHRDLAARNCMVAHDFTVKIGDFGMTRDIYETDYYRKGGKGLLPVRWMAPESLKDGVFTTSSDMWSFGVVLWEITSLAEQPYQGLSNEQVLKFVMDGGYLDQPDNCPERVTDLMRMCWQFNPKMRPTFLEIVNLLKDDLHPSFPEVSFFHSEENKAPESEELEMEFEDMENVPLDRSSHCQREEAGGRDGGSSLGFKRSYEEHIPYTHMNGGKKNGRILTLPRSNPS
Tyrosine-protein kinase Fyn (Homo sapiens), sequence (P06241 2-537 limits assumed): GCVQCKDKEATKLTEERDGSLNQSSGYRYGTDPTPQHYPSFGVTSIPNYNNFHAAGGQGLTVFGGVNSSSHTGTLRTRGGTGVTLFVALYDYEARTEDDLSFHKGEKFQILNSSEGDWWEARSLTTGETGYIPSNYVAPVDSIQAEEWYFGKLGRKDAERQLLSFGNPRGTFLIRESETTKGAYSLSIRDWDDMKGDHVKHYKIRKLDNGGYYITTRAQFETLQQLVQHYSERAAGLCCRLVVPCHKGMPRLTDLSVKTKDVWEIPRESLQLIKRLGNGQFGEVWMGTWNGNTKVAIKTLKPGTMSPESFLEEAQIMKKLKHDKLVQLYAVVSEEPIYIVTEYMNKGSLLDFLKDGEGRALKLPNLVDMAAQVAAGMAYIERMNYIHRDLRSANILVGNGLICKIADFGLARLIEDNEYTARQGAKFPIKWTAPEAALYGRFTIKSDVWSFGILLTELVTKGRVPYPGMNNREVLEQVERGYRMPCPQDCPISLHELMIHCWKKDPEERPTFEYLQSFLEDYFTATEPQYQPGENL
Insulin-like growth factor 1 receptor (Homo sapiens), sequence (P08069 31-736 limits assumed): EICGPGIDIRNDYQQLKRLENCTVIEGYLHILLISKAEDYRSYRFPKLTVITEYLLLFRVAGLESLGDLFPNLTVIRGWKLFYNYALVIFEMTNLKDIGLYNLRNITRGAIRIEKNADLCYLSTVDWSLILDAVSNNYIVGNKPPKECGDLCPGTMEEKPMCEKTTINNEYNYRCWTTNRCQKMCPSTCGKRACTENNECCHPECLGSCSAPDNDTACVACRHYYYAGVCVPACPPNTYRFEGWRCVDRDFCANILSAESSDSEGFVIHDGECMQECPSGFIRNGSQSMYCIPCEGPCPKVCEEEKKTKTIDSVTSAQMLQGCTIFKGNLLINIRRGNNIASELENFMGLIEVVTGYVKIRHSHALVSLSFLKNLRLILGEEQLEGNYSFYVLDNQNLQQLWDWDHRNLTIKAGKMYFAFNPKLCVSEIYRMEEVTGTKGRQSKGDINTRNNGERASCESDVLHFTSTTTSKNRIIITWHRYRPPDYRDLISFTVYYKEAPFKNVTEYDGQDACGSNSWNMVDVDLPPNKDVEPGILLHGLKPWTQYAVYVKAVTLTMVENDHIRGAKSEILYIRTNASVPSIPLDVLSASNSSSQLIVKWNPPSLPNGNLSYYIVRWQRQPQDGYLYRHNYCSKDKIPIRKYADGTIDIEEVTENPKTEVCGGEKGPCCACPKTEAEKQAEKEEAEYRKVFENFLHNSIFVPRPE
Insulin-like growth factor 1 receptor (Homo sapiens), sequence (P08069 741-1367 limits assumed): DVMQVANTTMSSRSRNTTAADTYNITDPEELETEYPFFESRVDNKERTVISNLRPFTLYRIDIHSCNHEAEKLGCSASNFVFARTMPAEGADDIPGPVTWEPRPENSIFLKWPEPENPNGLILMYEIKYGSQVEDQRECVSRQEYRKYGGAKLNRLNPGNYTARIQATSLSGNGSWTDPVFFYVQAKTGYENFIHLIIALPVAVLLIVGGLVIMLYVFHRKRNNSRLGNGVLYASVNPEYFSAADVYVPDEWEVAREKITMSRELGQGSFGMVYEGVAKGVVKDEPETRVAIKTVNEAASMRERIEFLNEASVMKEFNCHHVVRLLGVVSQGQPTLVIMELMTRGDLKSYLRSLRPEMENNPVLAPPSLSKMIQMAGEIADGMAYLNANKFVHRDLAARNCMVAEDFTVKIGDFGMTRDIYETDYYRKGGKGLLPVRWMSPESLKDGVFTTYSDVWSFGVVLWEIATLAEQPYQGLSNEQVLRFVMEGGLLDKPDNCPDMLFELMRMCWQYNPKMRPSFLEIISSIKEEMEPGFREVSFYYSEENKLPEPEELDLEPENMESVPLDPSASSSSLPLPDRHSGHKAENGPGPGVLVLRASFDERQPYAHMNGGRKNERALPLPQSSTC
Insulin receptor-related protein (Homo sapiens), sequence (P14616 27-742 limits assumed): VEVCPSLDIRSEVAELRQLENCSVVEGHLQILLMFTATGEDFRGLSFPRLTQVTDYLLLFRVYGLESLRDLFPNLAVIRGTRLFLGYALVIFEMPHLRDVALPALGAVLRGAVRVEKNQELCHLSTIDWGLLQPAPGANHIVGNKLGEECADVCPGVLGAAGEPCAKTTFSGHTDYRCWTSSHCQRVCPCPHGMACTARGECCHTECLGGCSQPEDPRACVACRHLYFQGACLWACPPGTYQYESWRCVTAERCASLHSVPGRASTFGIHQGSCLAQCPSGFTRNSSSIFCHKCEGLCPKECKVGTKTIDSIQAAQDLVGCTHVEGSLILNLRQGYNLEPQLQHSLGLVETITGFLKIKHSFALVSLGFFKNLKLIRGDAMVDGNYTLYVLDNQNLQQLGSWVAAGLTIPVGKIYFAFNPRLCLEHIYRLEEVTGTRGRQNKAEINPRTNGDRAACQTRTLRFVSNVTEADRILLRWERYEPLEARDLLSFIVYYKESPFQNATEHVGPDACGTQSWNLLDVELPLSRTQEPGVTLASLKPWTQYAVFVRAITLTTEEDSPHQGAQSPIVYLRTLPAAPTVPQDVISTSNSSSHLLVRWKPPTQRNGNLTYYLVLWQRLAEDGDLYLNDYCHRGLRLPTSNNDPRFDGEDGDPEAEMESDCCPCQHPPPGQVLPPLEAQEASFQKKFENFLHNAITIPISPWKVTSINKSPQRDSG
Insulin receptor-related protein (Homo sapiens), sequence (P14616 747-1297 limits assumed): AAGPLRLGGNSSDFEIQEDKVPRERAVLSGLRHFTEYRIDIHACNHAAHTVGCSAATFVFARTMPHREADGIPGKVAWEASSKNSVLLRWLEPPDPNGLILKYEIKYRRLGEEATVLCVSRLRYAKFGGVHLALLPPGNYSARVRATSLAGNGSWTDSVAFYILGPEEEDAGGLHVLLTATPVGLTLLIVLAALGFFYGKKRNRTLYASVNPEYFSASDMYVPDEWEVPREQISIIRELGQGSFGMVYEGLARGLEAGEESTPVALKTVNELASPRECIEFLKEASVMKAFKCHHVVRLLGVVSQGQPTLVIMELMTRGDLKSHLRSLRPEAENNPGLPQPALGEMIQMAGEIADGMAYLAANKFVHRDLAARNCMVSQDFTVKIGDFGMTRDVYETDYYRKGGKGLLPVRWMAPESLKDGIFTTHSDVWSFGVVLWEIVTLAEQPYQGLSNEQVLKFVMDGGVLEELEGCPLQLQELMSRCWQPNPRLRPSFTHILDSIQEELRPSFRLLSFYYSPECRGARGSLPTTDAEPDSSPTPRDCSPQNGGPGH
Tyrosine-protein kinase HCK (Homo sapiens), sequence (P08631 2-526 limits assumed): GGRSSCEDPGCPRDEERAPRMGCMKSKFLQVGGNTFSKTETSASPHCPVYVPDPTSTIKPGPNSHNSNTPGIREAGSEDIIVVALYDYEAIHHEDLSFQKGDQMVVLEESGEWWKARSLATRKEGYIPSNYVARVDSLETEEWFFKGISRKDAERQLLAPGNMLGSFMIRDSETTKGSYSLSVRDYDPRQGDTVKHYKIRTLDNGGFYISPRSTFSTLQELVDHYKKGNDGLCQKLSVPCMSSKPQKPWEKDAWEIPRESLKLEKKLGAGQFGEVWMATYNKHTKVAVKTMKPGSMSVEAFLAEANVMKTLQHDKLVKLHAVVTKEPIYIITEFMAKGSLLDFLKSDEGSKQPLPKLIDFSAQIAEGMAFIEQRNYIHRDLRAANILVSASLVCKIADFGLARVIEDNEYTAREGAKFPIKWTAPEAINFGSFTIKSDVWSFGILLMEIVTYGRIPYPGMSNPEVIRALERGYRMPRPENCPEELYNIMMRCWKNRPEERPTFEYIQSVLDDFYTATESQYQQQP

Row | Structure (SMILES) | inhibition [1] [%] | inhibition [2] [%] | inhibition [3] [%] | inhibition [4] [%] | inhibition [5] [%] | inhibition [6] [%] | inhibition [7] [%] | inhibition [8] [%] | inhibition [9] [%] | inhibition [10] [%]
1 | CCC(=O)Nc1ccc(C)c(-c2ccc(C(=O)NCC3CC3)cc2)c1 | 4.1 | 5.93 | 4.04 | 3.84 | 1.32 | 4.28 | 5.36 | 0 | 1.59 | -0.06
2 | Cc1ccc(C(=O)NC2CCC2)cc1-c1ccc(C(=O)NCC2CC2)cc1 | 2.7 | 4.64 | 6.65 | 2.06 | 3.83 | 4.44 | 5.62 | 0.92 | 1.77 | 2.02
3 | O=C(Nc1n[nH]c2cc(-c3cc(F)ccc3F)ccc12)C1CC1 | 6.73 | 7.73 | 8.12 | 0.54 | 2.05 | 7.13 | 4.97 | 1.56 | 0.94 | 2.16
4 | c1ccc(Oc2ccc(Nc3ncc(-c4ccccc4)o3)cc2)cc1 | 2.97 | 3.85 | 5.01 | 1.77 | 2.01 | 4.11 | 2.94 | -1.75 | 1.99 | 0.89
5 | CCN(CC)Cc1ccc(Nc2nccc(-c3cnn4ncccc34)n2)cc1 | 5.04 | 4.93 | 13.5 | 3.11 | 54.6 | 21.9 | 73.2 | 2.45 | 7.36 | -3.08
6 | C/C(Nc1ccc(S(N)(=O)=O)cc1)=C1/C(=O)Nc2ccccc21 | 2.57 | -0.82 | 6.24 | 0.12 | 9.94 | 2.85 | 12.7 | -2.56 | -0.64 | -0.1
7 | COc1cc(C)c(N(C)C(=O)CN(C)C)cc1Nc1nc(Nc2cccc(F)c2C(N)=O)c2cc[nH]c2n1 | -2.41 | 2.52 | 4.78 | 31.2 | 81.6 | 52.5 | 107 | 5.09 | 17.1 | -2.44
8 | O=C(Nc1n[nH]c2nc(-c3ccc(O)cc3)c(Br)cc12)C1CC1 | 14.5 | 12.2 | 28.4 | 5.22 | 5.83 | 7.55 | 6.22 | 1.99 | 1.59 | 2.89
9 | COc1cc2ncn(-c3cc(OCCc4ccccc4)c(C(N)=O)s3)c2cc1OC | 2.86 | 2.34 | 11.2 | 1.99 | 2.07 | 2.51 | 0.56 | 2.17 | 2.64 | 1.33
10 | CN(C)CCOc1ccc(-c2cc(-c3ccc4c(c3)CCC4=NO)c(-c3ccncc3)o2)cc1 | 8 | -2.29 | 2.91 | -3.2 | 0.2 | 3.17 | 1.94 | -1.33 | -1.94 | -1.36
11 | CCc1cccc(CC)c1/C=C/c1cncc(C(=O)NC)c1 | 3.44 | 5.19 | 10 | 3.36 | 3.86 | 1.7 | 1.65 | 5.5 | 2.06 | 0.83
12 | COc1cc(N2CCN(C(C)C)CC2)ccc1Nc1nc(Nc2ccc(F)cc2C(=O)NC[C@@H](O)CO)c2cc[nH]c2n1 | -0.08 | 3.99 | 5 | 80.6 | 92.6 | 110 | 116 | 26.6 | 78 | -1.99
13 | CCc1ccc(Oc2nccc(-c3c(-c4ccc(F)cc4)ncn3C3CCNCC3)n2)cc1 | 7.59 | 4.84 | 8.91 | 5.24 | 3.51 | 5.54 | 3.85 | 2.18 | 3.43 | 2.08
14 | NC(=O)c1ccc(Oc2nccc(-c3c(-c4ccc(F)cc4)ncn3C3CCNCC3)n2)cc1 | 3.44 | 6.86 | 8.21 | 5.51 | 7.32 | 7.88 | 6.48 | 3.06 | 4.99 | 3.1
15 | Fc1ccc(-c2ncn(C3CCNCC3)c2-c2ccnc(Oc3ccc(Oc4ccccc4)cc3)n2)cc1 | 5.66 | 5.33 | 8.1 | 5.31 | 1.58 | 7.04 | 3.44 | 1.91 | 3.32 | 3.37
16 | CCS(=O)(=O)c1ccc(OC)c(Nc2ncc(-c3ccccc3Cl)o2)c1 | 19.1 | 4.06 | 11.8 | 1.62 | 5.87 | -0.92 | 3.26 | 1.25 | 3.78 | 0.29
17 | O=C(Nc1ccc(Oc2ccc3[nH]c(NC(=O)c4ccccc4)nc3c2)cc1)Nc1cc(C(F)(F)F)ccc1F | 21.5 | 7.45 | 21.8 | 10.6 | 7.91 | 2 | 2.26 | 2.66 | 3.55 | 1.11

Row | Structure (SMILES) | inhibition [1] [%] | inhibition [2] [%] | inhibition [3] [%] | inhibition [4] [%] | inhibition [5] [%] | inhibition [6] [%] | inhibition [7] [%] | inhibition [8] [%] | inhibition [9] [%] | inhibition [10] [%]
18 | O=C(NCC1CC1)c1ccc(-c2cccc(C(=O)NC3CC3)c2)cc1 | 2.23 | 2.5 | 7.59 | 2.46 | 4.73 | 1.73 | 3.95 | 1.19 | 2.93 | 1.15
19 | Cc1nnc(-c2ccc(C)c(-c3ccc(C(=O)NCc4ccc(Cl)cc4)cc3)c2)o1 | -1.62 | 4.39 | 5.02 | -3.42 | -3.35 | 5.65 | 6.19 | 1.93 | 1.98 | -2.09
20 | COc1cc2ncn(-c3cc(OCc4cccs4)c(C(N)=O)s3)c2cc1OC | 10.6 | 4.48 | 23.4 | -8.52 | -6.38 | -0.44 | 2.03 | 0.43 | 1.63 | -1
21 | Fc1ccc(-c2nc3n(c2-c2ccncc2)CCS3)cc1 | -3.64 | 4.65 | 7.02 | -2.12 | -4.05 | 7.27 | 5.39 | 2.11 | 1.09 | -1.96
22 | CN(C)c1ccc2c(c1)/C(=C/Nc1ccc(S(N)(=O)=O)cc1)C(=O)N2 | 13.1 | 4.88 | 20.5 | 9.21 | 11.9 | 3.88 | 6.31 | 0.97 | 3.14 | 1.03
23 | COc1ccc2cc(-c3c(-c4ccncc4)nc(-c4ccc([S+](C)[O-])cc4C)n3C)ccc2c1 (stereo not given) | 1.8 | -0.56 | 4.6 | 0.87 | 1.27 | 0.15 | 2.57 | -0.96 | 1.18 | 0.02
24 | NC(=O)c1cc(-c2ccc(F)cc2)cc(-c2ccncc2)c1N | 5.17 | 6.59 | 7.14 | 2.14 | -0.61 | 5.25 | 5.27 | 1.58 | 1.32 | 0.92
25 | C[C@@H](Oc1cc(-n2cnc3ccc(OC4CCN(C)CC4)cc32)sc1C(N)=O)c1ccccc1Cl | -4.42 | 6.15 | 13 | -9.14 | 0.05 | 10.4 | -1.99 | 2.49 | 3.03 | -2.4
26 | COc1cc2ncn(-c3cc(OCc4ccccc4C(F)(F)F)c(C(C)=O)s3)c2cc1OC | 8.03 | 5.79 | 9.81 | -2.34 | 1.09 | -1.39 | -0.63 | 5 | 3.18 | 0.57
27 | COc1ccc2cc(-c3c(-c4ccncc4)nc(-c4ccc(S(C)(=O)=O)cc4C)n3C)ccc2c1 | 7.37 | 5.89 | 13.1 | 4.23 | 3.79 | 7.46 | 5.18 | 2.39 | 2.25 | 1.82
28 | CS(=O)(=O)CCNCc1cc(-c2cc3c(Nc4ccc(OCc5cccc(F)c5)c(Cl)c4)ncnc3s2)cs1 | 2.71 | 6.52 | 7.87 | 5.7 | 4.5 | 11.5 | 4.74 | 1.69 | 2.82 | 1.89
29 | NCc1ccc(-n2c(-c3nonc3N)nc3cnccc32)cc1 | 0.2 | 6.26 | 10.4 | 5.71 | 8.21 | 8.46 | 8.17 | 3.81 | 2.5 | 1.67
30 | N#Cc1ccc(Oc2nccc(-c3c(-c4ccc(F)cc4)ncn3C3CCNCC3)n2)cc1 | 3.01 | 5.66 | 5.1 | -0.43 | 0.96 | 3.29 | 3.86 | 3.14 | 4.24 | -0.47
31 | COc1ccc(C2=C(N3CCc4ccccc43)C(=O)NC2=O)cc1 | 4.68 | 8.17 | 9.54 | 4.43 | 6.19 | 4.83 | 8.59 | 2.42 | 1.91 | 1.76
32 | Cc1ccc(NC(=O)c2ccoc2)cc1-c1ccc(C(=O)NCC2CC2)cc1 | 1.16 | 4.54 | 5.55 | 2.46 | 1.25 | 1.81 | 3.42 | 0.32 | 0.32 | -0.83
33 | c1ccc(-c2n[nH]cc2-c2ccnc(-c3ccc(OCCN4CCOCC4)cc3)c2)nc1 | 4.24 | 1.69 | 4.55 | -2.45 | -2.14 | -2.85 | -1.85 | -0.78 | -0.34 | 5.52
34 | O=C1Nc2ccccc2/C1=C/Nc1ccc(-n2cncn2)cc1 | 7.09 | 5.82 | 11.7 | 10.8 | 16.7 | 9.38 | 14.8 | 2.54 | 5.98 | 1.26
